Assay results published in ChEMBL document CHEMBL4513216, “Probing the Open Global Health Chemical Diversity Library for Multistage-Active Starting Points for Next-Generation Antimalarials” (ACS Infect Dis, 2020).
Among all 69,000 compounds or so, about 8,600 (12%) showed an effect of 50% or more. For the sample, strong results were picked, then their nearest neighbours and some compounds at random.

System: Plasmodium berghei
Test: Screen against P. berghei liver stage (PbLuc), transformed with Luciferase, at 10uM
Format: functional, HepG2
Details: tested at 10 uM

SMILES	INHIBITION
COCCNc1cc(C2CCCNC2)ccn1 (stereo not drawn)	-14.775%
COCCC(=O)N1CCC2(CC1)CN(S(C)(=O)=O)Cc1ccccc1O2	-0.66%
Nc1nnc(CCNc2ncnc3c2CCN(C(=O)C2CC2)C3)s1	-10.2%
Cc1cc(O)ccc1-c1cc(-c2cnn(C)c2C2CC2)c(C#N)c(N)n1	87.9%
Cc1cnccc1CN1CC[C@@](C)(O)[C@H](Oc2ccccc2)C1	39.2%
Cn1nc(C(=O)NCc2ccccc2C(F)(F)F)c2c1CCS(=O)(=O)C2	45.8%
CC(C)CNC(=O)c1nnsc1-c1ccccc1	2.69%
O=C(O)CN1CCC(F)(F)C2(CCN(c3ccccc3)C2)C1 (stereo not drawn)	53.9%
Cc1nc(S(=O)(=O)N2CCCCc3ccccc32)cn1C	-49.3%
COCCC(=O)N(CCC#N)c1ccc(C)c(C)c1	27%
Cn1c(CN2CCCC(c3noc(C4CC4)n3)C2)cc(=O)n(C)c1=O (stereo not drawn)	-50.5%
COc1cc(Cl)cc(CN2CCCC(N3CCCC3)C2)c1OC (stereo not drawn)	77.6%
Cc1nc(NC(=O)C(C)N(C)Cc2cccc(C#N)c2)sc1C (stereo not drawn)	-24.7%
CN1CCCN(C(=O)c2cc(-c3cc[nH]n3)n3ccccc23)CC1	47.5%
Cc1csc(N2CCN(CC(=O)Nc3cccnc3)CC2C)n1 (stereo not drawn)	11.9%
COCCC(=O)N1CCCC2(CCN(c3ccccc3)C2=O)C1 (stereo not drawn)	-3.58%
CCN1CC2(CCN(C(=O)C(C)Oc3ccc(F)cc3F)CC2)OC1=O (stereo not drawn)	52.5%
O=c1n(Cc2ccc(C(F)(F)F)cc2)nc2ncccn12	-80.9%
Cc1noc(C)c1CC(=O)NCC(CC(C)C)N1CCOCC1 (stereo not drawn)	62.8%
CN(CCCN1CCCCCC1)C(=O)c1ccccc1NCC(=O)O	14.9%
O=C(c1cscn1)N1CC[C@H]2C[C@@H](c3ccncn3)O[C@@H]2C1	43.9%
CCn1cc(C(=O)N2CCOC(c3nc(-c4cccs4)no3)C2)cn1 (stereo not drawn)	73.8%
COCCNC(=O)N1CCN(C(=O)c2nsc3ccc(C)cc23)CC1	-32.1%
COCCN(C(=O)c1ccn(-c2ccc(OC)cc2)n1)C(C)C(N)=O (stereo not drawn)	0.0996%
CCC1(c2ccc(NS(=O)(=O)N(C)C)cc2)CCC(=O)NC1=O (stereo not drawn)	18.9%
CN1CCOC(CNCc2cccc(OCC(F)(F)F)c2)C1 (stereo not drawn)	21.7%
CCC[C@@H]1CN(S(=O)(=O)c2ccc(C)c(F)c2)C[C@H]1N(C)C	37.8%
Cc1cc(CNS(C)(=O)=O)ccc1N(C)C	25.5%
